PubChem BioAssay AID624354 (Sanford-Burnham Center for Chemical Genomics, 2012)
Hit rate of the full screen: of about 360,000 compounds, about 3,800 (1.1%) were called active. What follows is part of a selection rich in actives, with near analogues and random picks from the rest. Unmarked numbers belong to inactive results.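 Rule for the calls: active = compounds causing at least 50% loss of cell viability in the single-dose screen, relative to plate controls; inactive = the rest.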

assay: TRAIL-exposed caspase-8 expressing cell killing – NB7+C8 cells, ATPlite luminescence, TRAIL sensitizer project, primary screen (AID 624354); settings: at 10 µM, hits give high values

Compound | inhibition (viability loss, TRAIL sensitization)
COC(=O)[C@@]12C[C@@H](CC(=O)N3CCCCC3)C(=O)N(Cc3ccc4c(c3)OCO4)C1=CCC(C)(C)C2 | -12.6%
CCOC(=O)C/C(C)=N\Nc1ccc([N+](=O)[O-])cc1[N+](=O)[O-] | -7.23%
COCCNC(=O)CN(C(=O)CCC(=O)Nc1cc(C)on1)c1ccc(C)cc1C | 12.5%
CSc1nnc(NC(=O)c2nc(S(=O)(=O)Cc3ccc(C)cc3)ncc2Cl)s1 | 66.5% (active)
Cc1csc(SCC(=O)Nc2ccc(C)c(S(=O)(=O)N(C)C)c2)n1 | 1.13%
Cc1ccc(-c2nc3ccc(Br)cn3c2Cc2ccccc2C(F)(F)F)cc1 | 12.7%
O=C(CN(C(=O)c1csnn1)c1cccc(F)c1)NCc1ccc(F)cc1 | -4.16%
FC(F)(F)Oc1ccc(-c2cn3cccnc3n2)cc1 | 34.5%
O=[N+]([O-])c1c(NCCO)cc(Sc2nc3ccccc3s2)c2nonc12 | 20.4%
Cc1sc2ncnc(N3CCC(C(=O)Nc4ccc(F)cc4Cl)CC3)c2c1C | 13.1%
O=C(/C=C/c1ccc2c(c1)OCCO2)c1ccc(O)cc1 | 58.1% (active)
Cc1ccsc1C(=O)OCC(=O)c1cc(C)n(CC2CCCO2)c1C (configuration not stated) | 75.4% (active)
CC(C)=NN1C(=O)c2ccccc2NC1(C)C | 0.317%
CN1OC[C@@H]2CN(C(=O)c3ccc(-c4ccccc4)cc3)[C@H](c3ccc(-c4cccc(F)c4)cc3)C[C@@H]21 | -16.6%
COc1cc2nnn(-c3ccncc3)c2cc1OC | -16.3%
CC(/C=C/C1(O)C(C)CC(=O)CC1(C)C)OC1OC(CO)C(O)C(O)C1O (configuration not stated) | 14.6%
CC(C)OC(=O)c1ccc(NCc2cc(O)ccc2O)cc1Cl | 78.8% (active)
CCOc1ccc(Br)cc1S(=O)(=O)Nc1ccc(C(=O)OC(C)C(=O)N(C)c2ccccc2)cc1 (configuration not stated) | 9.56%
C[C@H]1[C@H]2c3nc4ccccc4n3C[C@H]1ON2C1CCCCC1 | -6.24%
CCCc1nn2c(=O)cc(CSCC(=O)Nc3cccc(C)c3)nc2s1 | -0.888%
CC(C)NC(=O)N1CCN(c2ccncc2S(=O)(=O)N2CCCCC2)CC1 | -3.19%
O=c1c2cc(-c3ccccc3)sc2nc2n1N=C(c1cccs1)CS2 | 56.6% (active)
OC(CNCc1ccc(Cl)c(Cl)c1)c1ccccc1 (configuration not stated) | 1.28%
COc1ccc(C(N)c2csc(NC(=O)Nc3cccc(C(F)(F)F)c3)n2)cc1 (configuration not stated) | 25.4%

Compound | inhibition (viability loss, TRAIL sensitization)
CCCNC(=S)N1CCC(NC(=O)C23CC4CC(CC(C4)C2)C3)CC1 | 26.6%
O=C(CNC(=O)C(c1ccccc1)c1ccccc1)N/N=C\c1ccc2c(c1)OCO2 | 9.36%
Cn1c(NN)nc2sc3c(c2c1=O)CCC3 | -10.7%
Cc1noc(C)c1CSCC(=O)Nc1nc2ccc(Oc3ccccc3)cc2s1 | -12.9%
CC(C)(C)Oc1ccccc1Nc1nc(NCCO)nc(N2CCCC2)n1 | -17.8%
COc1ccc(-c2ccnc(SCC(=O)N3CCOCC3)n2)cc1 | 28%
COC(=O)c1c(NC(=O)COc2ccc(Cl)cc2Cl)sc2c1CC(C)(C)NC2(C)C | 92.1% (active)
c1ccc2[nH]c(-c3nc4ccccc4[nH]3)nc2c1 | 69.4% (active)
O=C(CN1CCc2cc3c(cc2C1)OCCCO3)Nc1ccccc1 | -22%
C[C@H]1COc2cc(N3CCSCC3)ccc2S(=O)(=O)N1 | -6.12%
O=C(NCCc1ccccn1)c1cc(-c2ccc(Cl)cc2)nc2ccccc12 | 7.97%
COc1cccc(C(=O)NNC(=O)/C=C/c2ccccc2)c1 | -32%
COc1ccc(CCNc2cc(N3CCN(C(=O)c4ccccc4OC)CC3)ccc2[N+](=O)[O-])cc1OC | 39.3%
COc1ccc(-c2nc3ccc(Br)cn3c2Cc2ccc(C)cc2)cc1OC | 3.92%
CCN(CC)c1ccc(/C=N/Nc2nc(C)cc(C)n2)c(O)c1 | 51.5% (active)
COc1cc(NC(=O)Nc2ccc(C)cc2)cc([N+](=O)[O-])c1 | 3.5%
CCC(C)C(NC(=O)C1CCC(=O)N1C(=O)OCc1ccccc1)C(=O)NC(C(=O)N1CCCC1C(N)=O)C(C)CC (configuration not stated) | 1.84%
COc1ccc(CN2CC(C(=O)NCCc3ccc(Cl)cc3)CC2=O)cc1 (configuration not stated) | 10.4%
Cn1c(CC(=O)NNC(=O)c2ccccc2F)nc2ccccc21 | 11.4%
O=C(Nc1nnc(-c2ccc(F)cc2)s1)c1c(F)cccc1Cl | 1.33%
O=C(CN1C(=O)c2ccccc2S1(=O)=O)N1CCc2ccccc21 | 61.8% (active)
COC(=O)c1ccc(NCc2cc(O)ccc2O)cc1 | 55.3% (active)
Cc1cc(C)cc(NC(=O)NCc2ccccn2)c1 | 7.88%
